# Source: paper PMC7862700, “An all-to-all approach to the identification of sequence-specific readers for epigenetic DNA modifications on cytosine”
# Experiments:
# Experiment in all cases: DAPPL (digital affinity profiling via proximity ligation, sequencing); 10 mM Tris-HCl pH 7.5, 50 mM NaCl, 1 mM DTT, 4% glycerol, room temperature, 30 min; GST-TFs on glutathione beads, 16-mer random dsDNA library, 0.1% formaldehyde crosslink after washing; high values mean tight binding
# [1] = target: T1, FEV (Homo sapiens, UniProt Q99581 1-238); settings: protein: recombinant; tags: N-terminal GST; dsDNA, one strand shown
# T1 sequence: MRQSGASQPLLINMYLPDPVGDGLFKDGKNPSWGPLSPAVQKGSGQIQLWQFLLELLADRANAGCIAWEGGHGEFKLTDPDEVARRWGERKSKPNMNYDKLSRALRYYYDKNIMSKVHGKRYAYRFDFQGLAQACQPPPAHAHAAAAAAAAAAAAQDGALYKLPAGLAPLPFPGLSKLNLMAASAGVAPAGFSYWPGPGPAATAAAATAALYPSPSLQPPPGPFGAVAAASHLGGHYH
# In short: (§1)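 Beads coated with glutathione captured GST-fused human transcription factors that had been expressed in yeast, and the factors were then given DNA barcodes and pooled with a tag-only sample. The pools were incubated with 200 nmole of a random double-stranded 16-mer DNA library in Tris/NaCl/DTT/glycerol buffer for 30 min at room temperature, washed, crosslinked with 0.1% formaldehyde and proximity-ligated with BsaI/T4 ligase at 37 °C for 1 h. PCR amplification and Illumina NextSeq500 sequencing came last. Binding signal is each hexamer's read frequency for a factor divided by its frequency for the tag-only sample.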
# [2] = target: ETV5 (Homo sapiens, UniProt P41161 1-510); settings: protein: recombinant; tags: N-terminal GST; dsDNA, one strand shown
# ETV5, sequence (P41161 whole entry): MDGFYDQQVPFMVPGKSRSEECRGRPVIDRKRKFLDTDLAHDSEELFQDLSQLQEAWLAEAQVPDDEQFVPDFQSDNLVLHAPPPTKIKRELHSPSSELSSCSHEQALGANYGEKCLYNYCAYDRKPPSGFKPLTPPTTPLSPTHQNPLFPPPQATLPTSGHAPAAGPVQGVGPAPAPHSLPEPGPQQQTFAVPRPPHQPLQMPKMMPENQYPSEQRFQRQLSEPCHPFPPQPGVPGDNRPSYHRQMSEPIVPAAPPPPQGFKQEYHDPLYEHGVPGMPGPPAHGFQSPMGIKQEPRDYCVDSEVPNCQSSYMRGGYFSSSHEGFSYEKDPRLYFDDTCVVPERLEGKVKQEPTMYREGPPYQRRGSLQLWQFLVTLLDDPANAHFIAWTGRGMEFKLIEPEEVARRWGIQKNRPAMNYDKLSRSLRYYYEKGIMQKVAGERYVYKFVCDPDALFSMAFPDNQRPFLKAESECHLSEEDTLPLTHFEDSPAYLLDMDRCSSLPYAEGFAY
# In short: as §1
# [3] = target: HSF1 (Homo sapiens, UniProt Q00613 1-529); settings: protein: recombinant; tags: N-terminal GST; chain copies: 3; dsDNA, one strand shown
# HSF1, sequence (Q00613 whole entry): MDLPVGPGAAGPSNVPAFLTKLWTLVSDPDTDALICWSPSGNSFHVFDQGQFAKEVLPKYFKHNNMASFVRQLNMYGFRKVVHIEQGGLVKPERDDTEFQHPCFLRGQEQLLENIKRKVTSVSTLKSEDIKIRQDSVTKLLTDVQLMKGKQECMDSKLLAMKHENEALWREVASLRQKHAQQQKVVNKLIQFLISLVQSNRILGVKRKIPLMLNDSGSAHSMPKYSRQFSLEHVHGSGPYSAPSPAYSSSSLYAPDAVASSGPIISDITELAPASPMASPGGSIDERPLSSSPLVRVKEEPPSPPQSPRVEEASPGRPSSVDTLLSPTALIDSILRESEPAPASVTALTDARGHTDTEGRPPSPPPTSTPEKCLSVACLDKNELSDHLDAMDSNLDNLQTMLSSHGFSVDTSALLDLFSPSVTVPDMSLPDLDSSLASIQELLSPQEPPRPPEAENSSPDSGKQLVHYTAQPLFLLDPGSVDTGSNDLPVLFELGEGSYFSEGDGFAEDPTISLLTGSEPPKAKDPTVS
# In short: as §1
# [4] = target: T2, SPIC (Homo sapiens, UniProt Q8N5J4 1-248); settings: protein: recombinant; tags: N-terminal GST; dsDNA, one strand shown
# T2 sequence: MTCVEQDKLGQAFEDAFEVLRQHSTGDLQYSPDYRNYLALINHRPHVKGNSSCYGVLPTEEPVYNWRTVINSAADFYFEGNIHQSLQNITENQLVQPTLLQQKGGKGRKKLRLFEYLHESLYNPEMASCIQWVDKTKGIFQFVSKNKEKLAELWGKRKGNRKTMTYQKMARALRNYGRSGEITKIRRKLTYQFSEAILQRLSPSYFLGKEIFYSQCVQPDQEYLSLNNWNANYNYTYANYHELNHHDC
# In short: as §1
# [5] = target: ELF4 (Homo sapiens, UniProt Q99607 1-663); settings: protein: recombinant; tags: N-terminal GST; dsDNA, one strand shown
# ELF4, sequence (Q99607 whole entry): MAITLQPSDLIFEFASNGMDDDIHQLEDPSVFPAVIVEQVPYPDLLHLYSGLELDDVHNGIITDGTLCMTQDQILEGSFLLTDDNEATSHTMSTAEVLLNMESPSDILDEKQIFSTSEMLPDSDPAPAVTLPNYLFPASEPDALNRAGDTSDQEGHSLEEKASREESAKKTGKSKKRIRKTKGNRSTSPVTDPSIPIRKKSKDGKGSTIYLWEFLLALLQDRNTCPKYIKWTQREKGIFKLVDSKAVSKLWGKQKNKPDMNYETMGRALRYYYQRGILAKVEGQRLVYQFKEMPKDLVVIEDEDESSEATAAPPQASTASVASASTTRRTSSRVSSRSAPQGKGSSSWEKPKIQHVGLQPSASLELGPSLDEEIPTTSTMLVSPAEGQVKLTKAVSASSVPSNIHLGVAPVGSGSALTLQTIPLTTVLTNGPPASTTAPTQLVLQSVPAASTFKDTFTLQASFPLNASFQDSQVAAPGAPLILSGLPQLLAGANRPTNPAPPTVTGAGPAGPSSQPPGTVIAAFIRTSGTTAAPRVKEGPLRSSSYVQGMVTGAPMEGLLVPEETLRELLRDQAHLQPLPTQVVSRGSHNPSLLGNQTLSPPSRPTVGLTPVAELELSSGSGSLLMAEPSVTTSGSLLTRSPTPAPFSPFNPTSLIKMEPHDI
# In short: as §1
# [6] = target: T3, ELK4 (Homo sapiens, UniProt P28324-2 1-405); settings: protein: recombinant; tags: N-terminal GST; dsDNA, one strand shown
# T3 sequence: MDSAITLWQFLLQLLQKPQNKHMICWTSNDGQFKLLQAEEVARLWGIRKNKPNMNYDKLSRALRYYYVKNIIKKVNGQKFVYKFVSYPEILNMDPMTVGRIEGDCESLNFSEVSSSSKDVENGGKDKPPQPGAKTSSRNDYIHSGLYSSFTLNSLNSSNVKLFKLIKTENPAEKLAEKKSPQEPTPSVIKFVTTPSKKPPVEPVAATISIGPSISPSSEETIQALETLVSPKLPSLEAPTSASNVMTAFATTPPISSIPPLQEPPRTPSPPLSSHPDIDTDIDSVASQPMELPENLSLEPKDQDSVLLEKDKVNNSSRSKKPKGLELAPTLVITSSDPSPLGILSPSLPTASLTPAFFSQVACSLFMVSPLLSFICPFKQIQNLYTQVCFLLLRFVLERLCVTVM
# In short: as §1
# [7] = target: T4, ETV2 (Homo sapiens, UniProt O00321 1-342); settings: protein: recombinant; tags: N-terminal GST; dsDNA, one strand shown
# T4 sequence: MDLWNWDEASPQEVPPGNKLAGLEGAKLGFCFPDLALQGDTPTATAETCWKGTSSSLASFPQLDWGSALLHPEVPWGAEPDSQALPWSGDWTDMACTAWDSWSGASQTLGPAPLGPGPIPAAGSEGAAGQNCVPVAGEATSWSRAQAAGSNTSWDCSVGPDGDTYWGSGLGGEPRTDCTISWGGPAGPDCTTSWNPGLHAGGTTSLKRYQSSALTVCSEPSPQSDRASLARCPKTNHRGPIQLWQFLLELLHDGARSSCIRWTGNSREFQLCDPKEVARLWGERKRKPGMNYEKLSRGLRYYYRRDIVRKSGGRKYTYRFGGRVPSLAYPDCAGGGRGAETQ
# In short: as §1
# [8] = target: T5, ELF3 (Homo sapiens, UniProt P78545 1-371); settings: protein: recombinant; tags: N-terminal GST; dsDNA, one strand shown
# T5 sequence: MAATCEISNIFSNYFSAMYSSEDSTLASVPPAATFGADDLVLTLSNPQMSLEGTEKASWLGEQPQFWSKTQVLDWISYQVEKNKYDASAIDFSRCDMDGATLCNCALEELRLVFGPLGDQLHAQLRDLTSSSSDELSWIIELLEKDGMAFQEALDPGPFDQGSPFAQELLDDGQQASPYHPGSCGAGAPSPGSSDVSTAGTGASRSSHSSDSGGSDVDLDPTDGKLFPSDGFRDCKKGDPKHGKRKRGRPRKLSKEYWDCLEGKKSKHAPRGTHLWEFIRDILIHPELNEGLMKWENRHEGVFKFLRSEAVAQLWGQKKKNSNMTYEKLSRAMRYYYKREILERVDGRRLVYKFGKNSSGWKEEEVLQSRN
# In short: as §1
# [9] = target: CRX (Homo sapiens, UniProt O43186 1-299); settings: protein: recombinant; tags: N-terminal GST; dsDNA, one strand shown
# CRX, sequence (O43186 whole entry): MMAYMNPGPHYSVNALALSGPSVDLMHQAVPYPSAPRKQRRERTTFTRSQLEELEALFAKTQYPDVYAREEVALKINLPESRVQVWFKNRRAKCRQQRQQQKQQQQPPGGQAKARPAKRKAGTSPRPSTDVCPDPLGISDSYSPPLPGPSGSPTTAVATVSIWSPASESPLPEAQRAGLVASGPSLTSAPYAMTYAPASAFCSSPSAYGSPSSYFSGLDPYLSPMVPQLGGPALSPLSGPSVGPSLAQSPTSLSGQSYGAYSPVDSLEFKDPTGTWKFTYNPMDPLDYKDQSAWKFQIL
# In short: as §1
sequence,measurement,setting,value
AACTCC,binding signal,[1],"1.32 fold enrichment (6-mer frequency, TF over GST control)"
same,binding signal,[2],"1.32 fold enrichment (6-mer frequency, TF over GST control)"
same,binding signal,[3],"1.23 fold enrichment (6-mer frequency, TF over GST control)"
same,binding signal,[4],"1.32 fold enrichment (6-mer frequency, TF over GST control)"
same,binding signal,[5],"1.3 fold enrichment (6-mer frequency, TF over GST control)"
same,binding signal,[6],"1.13 fold enrichment (6-mer frequency, TF over GST control)"
same,binding signal,[7],"1.23 fold enrichment (6-mer frequency, TF over GST control)"
same,binding signal,[8],"1.13 fold enrichment (6-mer frequency, TF over GST control)"
same,binding signal,[9],"1.19 fold enrichment (6-mer frequency, TF over GST control)"
